These results are taken from PubChem BioAssay (Tox21).

Results filed as inconclusive are left out. The source made the active and inactive calls. Unless noted, calls come from the whole dose curve; as a rule, active = well fitted curve in the direction sought with a large enough effect in the repeat runs; inconclusive = weak or mixed curves; inactive = no such curve, though single readings can be large; an effect the other way counts as inactive or inconclusive.

Test [1] is described as follows: qHTS assay to identify small molecule agonists of the peroxisome proliferator-activated receptor delta (PPARd) signaling pathway - cell viability counter screen (AID 743211). Note: nearly all actives have a fitted effect of over 55% in size. Note: potency is the fitted concentration of half-maximal effect. In short, it runs like this:
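In the same wells used for beta-lactamase reporter measurement, cytotoxicity is scored by CellTiter-Glo. HEK293H PPARd-bla cells receive compound for 17 h at 37C following a 5 h settling period.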

The target in test [2] is Peroxisome proliferator-activated receptor delta (Homo sapiens) (UniProt Q03181). The test is described as follows: qHTS assay to identify small molecule agonists of the peroxisome proliferator-activated receptor delta (PPARd) signaling pathway (AID 743212; calls by dose curve; note: potency is the fitted concentration of half-maximal effect). In short, it runs like this: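 HEK293H PPARd-bla cells; 5 h preincubation 37 C/5% CO2; compound (DMSO) 37 C; LiveBLAzer B/G FRET substrate 2 h RT; fluorescence intensity.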
(In general: In qHTS, concentration-response curves come from the screen itself.)

Test [3] can be described thus: qHTS assay to identify small molecule antagonists of the peroxisome proliferator-activated receptor delta (PPARd) signaling pathway - cell viability counter screen (AID 743213). Note: nearly all actives have a fitted effect of over 50% in size. Note: potency is the fitted concentration of half-maximal effect. The essentials:
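PPARd-bla HEK293H cells (3000/well) got compound plus 300 nM L165041 agonist for 17 h at 37 C. Viability in the same wells came from CellTiter-Glo luminescence after 30 min at room temperature.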

For test [4], the target named is Peroxisome proliferator-activated receptor delta (Homo sapiens) (UniProt Q03181). Put plainly: qHTS assay to identify small molecule antagonists of the peroxisome proliferator-activated receptor delta (PPARd) signaling pathway (AID 743215; active = well fitted inhibition curve with a large enough effect in the signal ratio in the repeat runs, not every such curve was filed as active; the % refers to the signal ratio;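 note: cells stimulated with agonist L165041 at 300 nM final during compound exposure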; note: potency is the fitted concentration of half-maximal effect). The essentials:
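Read-out is beta-lactamase FRET fluorescence, measured 2 h after substrate addition at room temperature. Beforehand, UAS-bla HEK293H cells carrying the PPARd reporter were exposed to compounds with L165041 at 300 nM final for 17 h at 37 C.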

The nature of test [5]: qHTS assay to identify small molecule agonists of the farnesoid-X-receptor (FXR) signaling pathway - cell viability counter screen (AID 743218). Note: nearly all actives have a fitted effect of over 45% in size. In short, it runs like this: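 HEK 293T FXR-bla cells; 5 h pre-incubation, 16 h compound exposure at 37 C; LiveBLAzer substrate 2 h RT, then CellTiter-Glo 30 min RT, luminescence.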
Test [6] can be described thus: qHTS assay to identify small molecule antagonists of the farnesoid-X-receptor (FXR) signaling pathway - cell viability counter screen (AID 743221; active = well fitted cell-killing curve with a large enough effect in the repeat runs, not every such curve was filed as active; note: nearly all actives have a fitted effect of over 50% in size; note: potency is the fitted concentration of half-maximal effect). In short, it runs like this: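 Here viability was scored by luminescence after CellTiter-Glo addition to wells already read for beta-lactamase. Prior treatment: compound plus CDCA (50 uM final), 16 h, 37 C, HEK 293T FXR-bla cells.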

Test [7] deals with Vitamin D3 receptor (Homo sapiens) (UniProt P11473). The test is described as follows: qHTS assay to identify small molecule agonists of the vitamin D receptor (VDR) signaling pathway (AID 743222; calls by dose curve). The essentials: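 VDR-bla cells, 2,000/well; 4 h preincubation 37C; cpd (DMSO) 16 h; LiveBLAzer B/G substrate 2 h RT; fluorescence intensity read.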
For test [8] the target is unchanged. Put plainly: qHTS assay to identify small molecule antagonists of the vitamin D receptor (VDR) signaling pathway (AID 743223; active = well fitted inhibition curve with a large enough effect in the signal ratio in the repeat runs, not every such curve was filed as active; the % refers to the signal ratio). The essentials: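 Inhibition of agonist-driven VDR signalling is scored in VDR-bla cells: 3 nM final 1alpha,25-dihydroxyvitamin D3 plus compound, 16 h at 37C, then beta-lactamase detection by FRET substrate fluorescence after 2 h.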
Test [9] addresses Bile acid receptor (Homo sapiens) (UniProt Q96RI1). Put plainly: qHTS assay to identify small molecule agonists of the farnesoid-X-receptor (FXR) signaling pathway (AID 743220; active = well fitted activation curve with a large enough effect in the signal ratio in the repeat runs, not every such curve was filed as active; the % refers to the signal ratio). In short, it runs like this:
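Beta-lactamase reporter under UAS control in GeneBLAzer FXR HEK 293T cells (5000/well) measured with LiveBLAzer FRET substrate after 2 h at room temperature. Compound exposure lasted 16 h at 37C.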

Sequence of Peroxisome proliferator-activated receptor delta (Homo sapiens) (Q03181 whole entry, looked up): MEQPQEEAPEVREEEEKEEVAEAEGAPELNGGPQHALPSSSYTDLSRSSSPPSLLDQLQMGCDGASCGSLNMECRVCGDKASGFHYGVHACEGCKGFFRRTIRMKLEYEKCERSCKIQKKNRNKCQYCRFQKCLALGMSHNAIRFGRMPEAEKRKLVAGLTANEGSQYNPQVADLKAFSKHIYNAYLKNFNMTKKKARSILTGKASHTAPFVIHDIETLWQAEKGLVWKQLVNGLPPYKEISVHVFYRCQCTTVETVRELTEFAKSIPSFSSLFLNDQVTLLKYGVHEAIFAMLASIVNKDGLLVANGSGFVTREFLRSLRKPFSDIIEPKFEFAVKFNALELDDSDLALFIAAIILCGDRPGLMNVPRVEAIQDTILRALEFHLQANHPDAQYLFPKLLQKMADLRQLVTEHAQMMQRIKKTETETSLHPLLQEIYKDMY
Sequence of Vitamin D3 receptor (Homo sapiens) (P11473 whole entry, looked up): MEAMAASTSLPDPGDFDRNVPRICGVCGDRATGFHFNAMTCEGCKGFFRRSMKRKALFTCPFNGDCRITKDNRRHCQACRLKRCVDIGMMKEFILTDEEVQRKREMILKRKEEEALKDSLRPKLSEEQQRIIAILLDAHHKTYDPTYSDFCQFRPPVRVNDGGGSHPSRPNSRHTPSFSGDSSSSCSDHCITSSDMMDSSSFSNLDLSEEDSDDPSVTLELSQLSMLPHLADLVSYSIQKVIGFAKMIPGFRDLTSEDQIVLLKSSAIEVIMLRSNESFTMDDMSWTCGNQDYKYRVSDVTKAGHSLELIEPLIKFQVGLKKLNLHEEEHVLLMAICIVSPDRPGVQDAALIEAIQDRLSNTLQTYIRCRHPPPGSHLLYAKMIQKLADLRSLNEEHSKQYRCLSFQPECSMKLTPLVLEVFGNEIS
Sequence of Bile acid receptor (Homo sapiens) (Q96RI1 whole entry, looked up): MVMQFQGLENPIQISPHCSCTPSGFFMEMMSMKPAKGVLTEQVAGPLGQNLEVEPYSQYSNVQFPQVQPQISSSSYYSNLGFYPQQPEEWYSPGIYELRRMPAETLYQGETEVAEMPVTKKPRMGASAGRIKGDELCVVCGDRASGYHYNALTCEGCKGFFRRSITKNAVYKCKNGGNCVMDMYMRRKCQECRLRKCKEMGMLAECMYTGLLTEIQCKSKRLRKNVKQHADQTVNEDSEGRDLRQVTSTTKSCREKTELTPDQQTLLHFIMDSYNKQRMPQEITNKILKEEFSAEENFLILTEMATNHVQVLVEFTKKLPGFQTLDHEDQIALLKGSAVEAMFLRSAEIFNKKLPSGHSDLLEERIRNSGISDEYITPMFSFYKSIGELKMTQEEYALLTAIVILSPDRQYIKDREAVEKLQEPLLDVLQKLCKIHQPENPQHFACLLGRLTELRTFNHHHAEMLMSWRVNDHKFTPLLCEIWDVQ

Consider `CCn1cc(C(=O)O)c(=O)c2cc(F)c(N3CCNCC3)cc21`, for which the Potency entry in [1], in [2], in [3], in [4], in test [5] and in test [6] was “inactive” in each case.
For `c1ccc2c(c1)CCc1ccccc1N2`, the Potency entry in [1], in [2], in test [3], in test [4], in test [5] and in [6] was “inactive” in each case. Besides, in test [7], the Potency entry is “inactive”.
`C=CCc1ccccc1OCC(O)CNC(C)C` (stereo unspecified): the Potency result in [1], in test [2], in [3], in test [4], in test [5] and in test [6] was “inactive” throughout. Moreover, the Potency entry in [7] and in test [8] was “inactive” in each case.
Regarding `CC/C=C1/OC(=O)c2ccccc21`, the Potency entry in test [1], in test [2], in [3], in test [4], in test [5] and in test [6] was “inactive” in each case. For the same molecule, the Potency entry in [7] and in [8] was “inactive” each time.
In the case of `Cc1cc(O)c(C)c(C)c1O`, the Potency entry in test [1], in [2], in test [3], in [4], in [5] and in test [6] was “inactive” in each case.
On to `COc1ccccc1N1CCN(CC(O)COc2cccc3ccccc23)CC1` (stereo unspecified), for which the Potency was 26.6 µM (active) in test [1] and 29.8 µM (active) in test [3]. Moreover, the Potency entry in test [2], in test [4], in test [5], in [6], in test [7] and in test [8] was “inactive” in each case.
For the molecule `O=c1[nH]c2ccc(Cl)cc2o1`, the Potency result in test [1], in test [2], in [3], in test [4], in [5] and in test [6] was “inactive” each time. Moreover, the Potency entry in test [7] is “inactive”.
Consider `NNC(=O)CP(=O)(c1ccccc1)c1ccccc1`, for which the Potency result in test [1], in test [2], in [3], in test [4], in test [5] and in test [6] was “inactive” throughout.
As to `CC(O)c1ccccc1` (stereo unspecified), the Potency result in test [1], in test [2], in [3], in test [4], in test [5] and in test [6] was “inactive” in each case. In addition, the Potency result in test [7] and in [8] was “inactive” in each case.
As to `CCCCCCCCCI`, the Potency result in test [1], in test [2], in [3], in [4], in test [5] and in [6] was “inactive” each time.
Take `Cc1ccc(OC(=O)c2ccccc2O)cc1`: the Potency entry in test [1], in [2], in test [3], in test [4], in test [5] and in [6] was “inactive” each time. For the same molecule, the Potency entry in test [7] and in test [8] was “inactive” throughout.
Consider `CO[C@]1(NC(=O)CSC(F)F)C(=O)N2C(C(=O)O)=C(CSc3nnnn3CCO)CO[C@H]21`, for which the Potency result in test [1], in test [2], in [3], in [4], in test [5] and in test [6] was “inactive” each time. In addition, the Potency entry in test [7] and in test [8] was “inactive” each time.
Regarding `CN1CC(=O)N2[C@H](c3ccc4c(c3)OCO4)c3[nH]c4ccccc4c3C[C@@H]2C1=O`, the Potency result in test [1], in [2], in test [3], in test [4], in [5] and in test [6] was “inactive” each time. Besides, the Potency entry in test [7] and in test [8] was “inactive” throughout.
For `Nc1cccc2c1CN(C1CCC(=O)NC1=O)C2=O` (stereo unspecified), the Potency result in test [1], in test [2], in test [3], in test [4], in test [5] and in [6] was “inactive” each time. Moreover, in [7], the Potency result was “inactive”.
Turning to `CCCC(=O)C(=O)O`, the Potency result in test [1], in test [2], in test [3], in test [4], in [5] and in test [6] was “inactive” in each case.
`Cc1cscn1`: the Potency result in test [1], in test [2], in test [3], in [4], in test [5] and in [6] was “inactive” each time. Also, the Potency entry in test [7] and in [8] was “inactive” each time.
As to `CC(=O)c1ccc([N+](=O)[O-])cc1`, the Potency entry in [1], in test [2], in test [3], in test [4], in [5] and in [6] was “inactive” each time. The Potency entry in test [7] and in test [8] was “inactive” throughout.
`C=CC(C)(CCC=C(C)C)OC(=O)CC(C)C` (stereo unspecified): the Potency entry in test [1], in test [2], in test [3], in test [4], in test [5] and in [6] was “inactive” throughout. In addition, in test [7], the Potency result is “inactive”.
`CC[N+](CC)(CCNC(=O)C(=O)NCC[N+](CC)(CC)Cc1ccccc1Cl)Cc1ccccc1Cl`: the Potency result in test [1], in test [2], in test [3], in test [4], in [5] and in [6] was “inactive” throughout.
`CC[C@]1(O)C[C@H]2CN(CCc3c([nH]c4ccccc34)[C@@](C(=O)OC)(c3cc4c(cc3OC)N(C=O)[C@H]3[C@@](O)(C(=O)OC)[C@H](OC(C)=O)[C@]5(CC)C=CCN6CC[C@]43[C@@H]65)C2)C1`: the Potency entry in test [1], in test [2], in test [3], in [4], in test [5] and in test [6] was “inactive” each time.
`CCCCCCCCN`: the Potency result in test [1], in [2], in test [3], in [4], in test [5] and in test [6] was “inactive” throughout. Besides, the Potency entry in test [7] and in [8] was “inactive” throughout.
For `CC(=O)Nc1cc(S(=O)(=O)O)cc2cc(S(=O)(=O)O)c(N=Nc3ccccc3)c(O)c12`, the Potency entry in test [1], in [2], in [3], in test [4], in test [5] and in test [6] was “inactive” throughout. The Potency result in [7] and in test [8] was “inactive” each time.
For the molecule `CCOC(=O)c1ccc(O)c(O)c1`, the Potency result in test [1], in test [2], in test [3], in test [4], in test [5] and in test [6] was “inactive” throughout.
In the case of `CCCCN(CCCC)C(C(N)=O)c1ccc(OC)cc1` (stereo unspecified), the Potency entry in [1], in test [2], in [3], in test [4], in test [5] and in [6] was “inactive” in each case.
Turning to `CCOc1ccccc1O[C@H](c1ccccc1)[C@H]1CNCCO1`, the Potency entry in test [1], in test [2], in test [4], in test [5] and in test [9] was “inactive” each time.
Consider `C[C@@H](O[C@H]1OCCN(Cc2n[nH]c(=O)[nH]2)[C@H]1c1ccc(F)cc1)c1cc(C(F)(F)F)cc(C(F)(F)F)c1`, for which the Potency in test [1] was 26.6 µM (active); in test [3], 26.6 µM (active); in test [4] it was 29.8 µM (active); in [6], 29.8 µM (active). Also, the Potency entry in [2] and in test [9] was “inactive” each time.
For `CC(=O)N/N=C/c1ccc([N+](=O)[O-])o1`, the Potency result in test [1], in test [2], in test [3], in test [4], in test [5] and in test [7] was “inactive” throughout.
For the molecule `CCCCCC[C@@H](O)C/C=C\CCCCCCCC(=O)OCC(O)CO` (stereo partly specified), the Potency entry in test [1], in [3], in test [5], in test [6] and in test [7] was “inactive” in each case. For the same molecule, the Potency in test [2] was 49 µM (active).
On to `N#CCc1ccc(Cl)cc1Cl`, for which the Potency entry in [1], in [2], in test [3], in test [5], in [6] and in [7] was “inactive” in each case.
On to `CO/N=C(/C(=O)N[C@@H]1C(=O)N2C(C(=O)O)=C(COC(N)=O)CS[C@H]12)c1ccco1`, for which the Potency entry in [1], in test [2], in [3], in test [4], in [5] and in test [6] was “inactive” throughout. The Potency result in [8] was “inactive”.
On to `NC(=O)c1ccncc1`, for which the Potency result in test [1], in test [2], in test [3], in test [4] and in test [6] was “inactive” throughout.
